Pol kappa inh: DNA polymerase kappa (human) inhibition | Q9UBT6 | purified Pol kappa, fluorescent DNA synthesis assay, 10 min | Potency, µM (highest dose often 107 µM), without a hit: top-dose activity, negative = inhibition, actives largely listed as inhibitors | 400,000 tested, 0.53% active | AID 588579; also: % is scaled to controls: 0 for no effect and ±100 for the full control effect
Target sequence (Q9UBT6 whole entry, looked up): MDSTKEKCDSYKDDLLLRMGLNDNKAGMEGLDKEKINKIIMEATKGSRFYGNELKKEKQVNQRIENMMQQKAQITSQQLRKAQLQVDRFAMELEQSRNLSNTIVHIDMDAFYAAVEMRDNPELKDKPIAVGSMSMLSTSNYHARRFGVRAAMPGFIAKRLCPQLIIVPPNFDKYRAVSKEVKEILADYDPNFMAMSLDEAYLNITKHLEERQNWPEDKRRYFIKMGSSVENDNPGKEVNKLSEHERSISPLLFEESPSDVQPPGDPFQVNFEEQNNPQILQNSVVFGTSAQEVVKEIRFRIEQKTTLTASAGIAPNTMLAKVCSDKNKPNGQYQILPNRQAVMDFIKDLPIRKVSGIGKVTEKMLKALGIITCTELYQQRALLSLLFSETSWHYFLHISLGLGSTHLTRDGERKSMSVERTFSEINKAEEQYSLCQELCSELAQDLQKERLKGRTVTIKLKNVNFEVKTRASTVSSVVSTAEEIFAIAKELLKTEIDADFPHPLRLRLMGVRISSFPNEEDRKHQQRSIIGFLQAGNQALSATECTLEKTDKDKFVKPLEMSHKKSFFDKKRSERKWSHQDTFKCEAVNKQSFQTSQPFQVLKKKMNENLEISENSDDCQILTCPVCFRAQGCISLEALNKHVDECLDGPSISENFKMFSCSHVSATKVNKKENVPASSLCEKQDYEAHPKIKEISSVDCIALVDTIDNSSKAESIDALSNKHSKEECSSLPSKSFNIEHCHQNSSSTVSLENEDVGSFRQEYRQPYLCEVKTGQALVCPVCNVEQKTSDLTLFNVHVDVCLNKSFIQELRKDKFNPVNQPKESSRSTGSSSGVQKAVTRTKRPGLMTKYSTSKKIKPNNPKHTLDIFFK
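Enzyme at 10 nM met test compounds for 15 min at room temperature. Substrate addition (50 nM final) began the reaction, which was monitored by fluorescence at 0 and 10 min.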
Pol iota inh: blocks human DNA polymerase iota activity; Q9UNA4; Pol iota fluorescent replication assay, 10 min; 390,000 tested, 1% active; AID 588590; Potency, µM (titrated, usually from 115 µM), without a hit: at the highest dose activity, negative = inhibition, actives largely listed as inhibitors
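Fluorescent replication assay read twice, at 0 min and 10 min after adding 50 nM (final) substrate. Enzyme (10 nM) and compounds were first incubated 15 min at room temperature; enzyme-free buffer wells were negative controls.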
WRN helicase inh: inhibitors of human WRN helicase; Q14191; WRN helicase unwinding, fluorescent forked duplex, kinetic; Potency, µM (titrated, usually from 114 µM), for the others: at the highest dose activity change, negative = inhibition, most hits filed as inhibitors; 360,000 tested, 0.46% active; AID 651768; also: % is scaled to controls: 0 for no effect and ±100 for the full control effect; nearly all actives have a fitted effect of over 55% in size
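Fluorescence dequenching readout, ex 525 nm/em 598 nm, kinetic mode: forked duplex DNA (100 nM final) with adjacent fluorophore and quencher unwound by WRN (20 nM final) with 2 mM ATP. Compound preincubation 15 min, room temperature.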
FEN1 inh: inhibitors of human flap endonuclease 1; AID 588795; P39748; 390,000 tested, 0.35% active; Potency, µM (doses to about 114 µM), for the others: at the top dose activity change, negative = inhibition, usual class: inhibitors; Recombinant FEN1 flap cleavage, fluorescence, 15 min; also: % is scaled to controls: 0 for no effect and ±100 for the full control effect; nearly all actives have a fitted effect of over 65% in size
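FEN1 at 10 nM preincubated with compounds 15 min at room temperature, then flap DNA substrate added at 50 nM final. Signal read at 0 and 15 min; concentration-response fitted with four-parameter Hill equation.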
Pol beta inh: DNA polymerase beta (human) inhibition. P06746. Potency, µM (doses to about 114 µM), without a hit: at the top dose activity change, negative = inhibition, hits mostly inhibitors. Pol beta primer extension/strand displacement, fluorescence kinetic. 340,000 tested, 1.3% active. AID 485314; also: % is scaled to controls: 0 for no effect and ±100 for the full control effect
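Human Pol beta at 10 nM; strand-displacement substrate 50 nM final. Compound exposure 15 min at room temperature before start, reaction 10 min at room temperature.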
Pol eta inh: inhibitors of human DNA polymerase eta | Q9Y253 | recombinant Pol eta, fluorescent DNA replication assay | Potency, µM (doses to about 114 µM), inactives show at the top dose activity change, negative = inhibition, most hits filed as inhibitors | 390,000 tested, 1.2% active; also: % is scaled to controls: 0 for no effect and ±100 for the full control effect
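Fluorescent replication assay: 50 nM final substrate added after a 15 min room-temperature compound preincubation with 10 nM enzyme. Signal taken at 0 min and again at 10 min.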
* = called active by the depositor; ! = not confirmed by another sample; [ ] = another dose, or the depositor's remark. An excerpt weighted towards active compounds, which were near 2.4% of everything screened. Calls follow the shape of the dose curve; as a rule, active = well fitted curve in the direction sought with a large enough effect; inconclusive = small, poorly fitted or top-dose-only effect, or another doubt; inactive = no such curve, though single readings can be large; an effect the other way counts as inactive or inconclusive. Potency is read from the fitted curve at half-maximal effect.

For CCn1c(C(=O)N2CCC(C(=O)N3CCN(c4cc(C)ccc4C)CC3)CC2)cc2sccc21 the results were Pol kappa inh -17%, Pol iota inh 4%, FEN1 inh -25%, Pol beta inh inconclusive and Pol eta inh -10%.
`C=CCNC(=O)c1ccc(C2SCC(=O)N2Cc2ccco2)cc1` (stereo not drawn) gave Pol kappa inh inconclusive, Pol iota inh 45µM*, WRN helicase inh -39%, FEN1 inh 13%, Pol beta inh inconclusive and Pol eta inh inconclusive.
O=C(NC(=S)Nc1ccc(NC(=O)c2cccs2)cc1)c1ccco1 was read as Pol kappa inh -21%, Pol iota inh -3%, WRN helicase inh -24%, FEN1 inh -3%, Pol beta inh -1% and Pol eta inh -17%.
Screening COc1ccc(OC)c(NC(=O)c2c(NCc3ccc(C)o3)sc3c2CCCCC3)c1 returned Pol kappa inh 0%[60.1 µM], Pol iota inh 28µM*, FEN1 inh inconclusive, Pol beta inh -5% and Pol eta inh -21%.
`Cc1cccc2cc(C#N)c(SCCN3CCCCC3)nc12` gave Pol kappa inh -29%, Pol iota inh inconclusive, WRN helicase inh -10%, FEN1 inh 50µM* and Pol eta inh inconclusive.
Screening COc1ccc(Br)cc1C1NC(c2ccc3c(c2)OCO3)=CC(c2ccccc2O)N1 (stereo not drawn) returned Pol kappa inh -9%, Pol iota inh -23% and FEN1 inh -13%.
For COC(=O)c1c(SC)nc2ccccc2c1OCc1ccccc1Cl the results were Pol kappa inh 7%, Pol iota inh 0%, FEN1 inh 7%, Pol beta inh -2% and Pol eta inh -8%.
Screening CC(C)CCOc1ccc(C(CC(N)=O)C(=O)O)cc1 (stereo not drawn) returned Pol kappa inh -2%, Pol iota inh 6%, WRN helicase inh -1%, FEN1 inh -9%, Pol beta inh 12% and Pol eta inh -14%.
Screening COc1ccc(Br)cc1/C=C/C(=O)c1ccc(NC(C)=O)cc1 returned Pol kappa inh -19%, Pol iota inh 100µM*, WRN helicase inh -3%[11.6 µM], FEN1 inh inconclusive, Pol beta inh 20% and Pol eta inh inconclusive.
Screening COc1ccc2ccccc2c1C1CC(=O)N2CN(C3CCCCC3)CSC2=C1C#N (stereo not drawn) returned Pol kappa inh -44%, Pol iota inh inconclusive, WRN helicase inh -2%, FEN1 inh inconclusive, Pol beta inh 89µM* and Pol eta inh inconclusive.
Cc1ccc(CNS(=O)(=O)c2cc3c(cc2Cl)NC(=O)CO3)o1 was read as Pol kappa inh 1%[60.1 µM], Pol iota inh -14%, FEN1 inh -1%, Pol beta inh -20% and Pol eta inh -9%.
`CC(C)CC(CSc1ccc(Br)cc1)N1CCN(CC(C)C)CCC1=O` (stereo not drawn) gave Pol kappa inh -7%, Pol iota inh -4% and FEN1 inh 3%.
For CCCC/C=C/[C@@H](c1ccccc1)C1COC(=O)CC1O (stereo partly drawn) the results were Pol kappa inh -6%, Pol iota inh inconclusive and FEN1 inh -7%.
For COC1[C@@H](OC)C[C@H](C)[C@@H](OC)C2=CC(=O)C=C(NC(=O)/C(C)=C/C=C\[C@H](OC)[C@@H](OC(N)=O)/C(C)=C/[C@@H]1C)C2=O (stereo partly drawn) the results were Pol kappa inh -10%[60.1 µM].
Screening C=CCOC(/C=C/c1ccccc1)C[Si](C)(C)C (stereo not drawn) returned Pol kappa inh -10%, Pol iota inh -28% and FEN1 inh -6%.
`O=C(O)CN1C(=O)/C(=C\c2cccc(OCc3ccc(Cl)cc3)c2)SC1=S` gave Pol kappa inh -31%, Pol iota inh inconclusive, WRN helicase inh inconclusive, FEN1 inh 6%, Pol beta inh inconclusive and Pol eta inh 50µM*.
`COc1cc(/C=C2\SC(=O)N(c3ccc(O)cc3)C2=O)cc(OC)c1OC` gave Pol kappa inh 3%, Pol iota inh 4%, WRN helicase inh -4%, FEN1 inh 11%, Pol beta inh -20% and Pol eta inh -3%.
`CCOC(=O)c1sc(NC(=O)c2nc3nc(C)cc(C(F)F)n3n2)c(C(=O)OC(C)C)c1C` gave Pol kappa inh -20%, Pol iota inh -17%, FEN1 inh 5%, Pol beta inh -10% and Pol eta inh 89µM*.
Screening O=C(COC(=O)C1CCCCC1C(=O)N1CCc2ccccc21)NCc1ccco1 (stereo not drawn) returned Pol kappa inh inconclusive, Pol iota inh inconclusive, WRN helicase inh -30%, FEN1 inh 5%, Pol beta inh 32µM* and Pol eta inh 25µM*.
For Cc1cnc(CNc2ncncc2-c2ccccc2C(F)(F)F)cn1 the results were Pol kappa inh -7%[60.1 µM].
For CCOC(=O)CSc1nc2cc(OC)c(OC)cc2cc1C#N the results were Pol kappa inh -11%, Pol iota inh 21% and FEN1 inh -8%.
CN1CCc2[nH]c3ccc(C(=O)NN)cc3c2C1 was read as Pol kappa inh inconclusive, Pol iota inh inconclusive, WRN helicase inh -9%[57.1 µM], FEN1 inh inconclusive, Pol beta inh 40µM* and Pol eta inh -16%.
Screening O=C(CN1CCOCC1)N/N=C/c1ccc(-c2ccc(C(=O)O)cc2)o1 returned Pol kappa inh -29%, Pol iota inh 0%, WRN helicase inh -8%, FEN1 inh 10%, Pol beta inh inconclusive and Pol eta inh 40µM*.
For Cc1ccsc1/C=N/n1c(-c2cc(-c3ccccc3)n[nH]2)n[nH]c1=S the results were Pol kappa inh inconclusive, Pol iota inh inconclusive, WRN helicase inh -35%, FEN1 inh -34%, Pol beta inh 11µM* and Pol eta inh inconclusive.
`O=C1Cc2ccccc2C1=C1C=c2ccccc2=C1` gave Pol kappa inh -32%, Pol iota inh -7% and FEN1 inh -4%.
CCOc1ccc(C(=O)NC(=S)Nc2cc(C)ccn2)cc1[N+](=O)[O-] was read as Pol kappa inh -4%, Pol iota inh inconclusive, WRN helicase inh 0%, FEN1 inh -9%, Pol beta inh 32µM* and Pol eta inh -7%.
Screening COc1cccc(/C=C/C(=O)OCC(=O)Nc2ccc(Cl)c(S(=O)(=O)N(C)C)c2)c1 returned Pol kappa inh -3%, Pol iota inh 10%, WRN helicase inh -5%, FEN1 inh -6%, Pol beta inh 1% and Pol eta inh -26%.
`O=C(O)c1ccc(S(=O)(=O)c2ccc([N+](=O)[O-])cc2[N+](=O)[O-])cc1` gave Pol kappa inh -23%, Pol iota inh 1.1µM*, WRN helicase inh inconclusive, FEN1 inh -15%, Pol beta inh 8% and Pol eta inh 79µM*.
